Laboratory results from PubChem BioAssay.
The source made the active and inactive calls.

Tests used:
Albumin (Bos taurus) = Albumin (Bos taurus) (UniProt P02769); test: bovine serum albumin binders on microarray, profiling panel, artefact control for SMM control protein annotation, biochemical, small-molecule microarray, Alexa647 label, 635/667 nm fluorescence (AID 1118); details: BSA-A647 binding, fluorescence 635 nm, higher = more signal;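 note: score merges 667 nm emission intensity and signal-to-noise per printed compound spot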
Sequence of Albumin (Bos taurus) (P02769 whole entry, looked up): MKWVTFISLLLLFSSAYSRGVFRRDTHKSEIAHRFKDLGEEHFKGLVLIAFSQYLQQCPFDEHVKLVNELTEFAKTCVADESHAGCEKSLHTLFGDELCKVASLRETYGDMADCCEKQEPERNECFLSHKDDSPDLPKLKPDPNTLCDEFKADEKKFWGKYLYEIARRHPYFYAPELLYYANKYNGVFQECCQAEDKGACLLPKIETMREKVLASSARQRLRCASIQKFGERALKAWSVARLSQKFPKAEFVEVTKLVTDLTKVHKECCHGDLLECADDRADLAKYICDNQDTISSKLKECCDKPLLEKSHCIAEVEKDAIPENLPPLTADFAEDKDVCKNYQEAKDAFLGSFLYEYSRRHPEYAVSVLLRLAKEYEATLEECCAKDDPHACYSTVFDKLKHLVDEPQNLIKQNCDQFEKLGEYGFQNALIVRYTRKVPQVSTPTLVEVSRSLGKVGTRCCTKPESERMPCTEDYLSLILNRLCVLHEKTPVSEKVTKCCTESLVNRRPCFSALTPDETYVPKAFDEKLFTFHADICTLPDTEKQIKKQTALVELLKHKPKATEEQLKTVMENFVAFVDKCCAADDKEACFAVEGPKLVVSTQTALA

[1] = small-molecule microarray binders of probe aXIP, primary screen, biochemical, NeuroSMM set, 635/667 nm fluorescence (AID 1119); details: higher = more signal, called active from +8 up or from −8 down;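 note: probe is the protein aXip251-270 applied at 1 µg/mL to compound-printed slides; binding of probe to printed compounds measured as 667 nm fluorescence plus signal to noise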
[2] = small-molecule binders of probe aNOTCH3, primary screen, biochemical, small-molecule microarray, 635/667 nm fluorescence (AID 1120); details: higher = more signal;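 note: probe is a biotin-tagged antibody raised against NOTCH3 rather than NOTCH3 protein; score merges spot fluorescence near 667 nm with spot signal to noise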
[3] = small-molecule binders of probe aNOTCH2, primary screen, biochemical, small-molecule microarray, 635/667 nm fluorescence (AID 1121); details: higher = more signal;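 note: score merges feature fluorescence read at 667 nm with its signal to noise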
[4] = target: Carbonic anhydrase 2 (Homo sapiens) (UniProt P00918); test: CAII small-molecule binders, profiling panel, biochemical, small-molecule microarray, Alexa647-labelled CAII (AID 1122); details: CAII-A647 binding fluorescence, higher = more signal
[5] = COS7 lysate on small-molecule microarray, probe aHis, 635 nm (AID 1123); details: COS7 cell lysate, fluorescence, higher = more signal;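 note: z-score combines 667nm fluorescence intensity with signal-to-noise per printed compound spot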
[6] = compound binding in COS7 lysate, probe aLAP1, primary screen, cell lysate, small-molecule microarray (AID 1124); details: probe aLAP1, fluorescence, higher = more signal;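 note: lysate comes from COS7 cells expressing LAP1 and is applied at 0.3 µg/mL; score merges spot fluorescence near 667 nm with signal-to-noise over triplicate slides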
Sam68 (KHDRBS1) = test: Sam68 small-molecule binders, primary screen, biochemical, small-molecule microarray, 635 nm fluorescence (AID 1125); details: small-molecule microarray binding, higher = more signal;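 note: score merges 667 nm channel intensity with signal to noise over triplicate slides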
[7] = system: Chordin-like protein 2 (CHRDL2); test: CHRDL2 small-molecule binders, primary screen, biochemical, small-molecule microarray, 635 nm fluorescence (AID 1126); details: small-molecule microarray binding, fluorescence 635 nm; higher = more signal;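 note: printed compound slides probed with Chrdl2 protein at 4 µg/mL for 1 h at 4 C; score merges 667 nm emission intensity with signal to noise over three replicate slides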
[8] = target: Concanavalin-A (Canavalia ensiformis) (UniProt P02866); test: ConA small-molecule binders, primary screen, artefact control for SMM control protein annotation, biochemical, small-molecule microarray, Alexa647 label, 635 nm (AID 1127); details: ConA-A647 binding fluorescence, higher = more signal;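 note: z combines 667 nm emission intensity with signal-to-noise across three replicate slides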
Sequence of Concanavalin-A (Canavalia ensiformis) (P02866 whole entry, looked up): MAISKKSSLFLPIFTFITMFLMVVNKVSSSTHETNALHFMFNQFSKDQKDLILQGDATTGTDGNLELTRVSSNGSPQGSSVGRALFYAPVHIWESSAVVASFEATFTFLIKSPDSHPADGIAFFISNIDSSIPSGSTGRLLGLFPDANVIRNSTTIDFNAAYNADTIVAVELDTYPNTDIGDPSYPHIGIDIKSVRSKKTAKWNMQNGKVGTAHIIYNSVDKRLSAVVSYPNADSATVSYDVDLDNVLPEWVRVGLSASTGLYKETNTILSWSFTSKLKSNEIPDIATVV

[9] = anti-His antibody binders, primary screen, artefact control for SMM control protein annotation, biochemical, small-molecule microarray, 635 nm fluorescence (AID 1128); details: anti-His Alexa647 antibody binding, higher = more signal;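 note: score merges feature fluorescence with signal-to-noise for each printed compound spot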
[10] = system: Human papillomavirus type 1a E7 protein (residues 1-88); test: HPV1a E7 small-molecule binders, primary screen, biochemical, small-molecule microarray, residues 1-88, 635 nm (AID 1129); details: small-molecule microarray binding, fluorescence 635 nm; higher = more signal
[11] = target: Focal adhesion kinase 1 (Homo sapiens) (UniProt Q05397); test: small-molecule microarray binders of FAK, primary screen, biochemical, 635/667 nm fluorescence, BSA, DTT (AID 1130); details: PTK2 binding, 635 nm fluorescence, higher = more signal;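 note: composite of spot emission at 667 nm and signal to noise over triplicate slides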
Sequence of Focal adhesion kinase 1 (Homo sapiens) (Q05397 whole entry, looked up): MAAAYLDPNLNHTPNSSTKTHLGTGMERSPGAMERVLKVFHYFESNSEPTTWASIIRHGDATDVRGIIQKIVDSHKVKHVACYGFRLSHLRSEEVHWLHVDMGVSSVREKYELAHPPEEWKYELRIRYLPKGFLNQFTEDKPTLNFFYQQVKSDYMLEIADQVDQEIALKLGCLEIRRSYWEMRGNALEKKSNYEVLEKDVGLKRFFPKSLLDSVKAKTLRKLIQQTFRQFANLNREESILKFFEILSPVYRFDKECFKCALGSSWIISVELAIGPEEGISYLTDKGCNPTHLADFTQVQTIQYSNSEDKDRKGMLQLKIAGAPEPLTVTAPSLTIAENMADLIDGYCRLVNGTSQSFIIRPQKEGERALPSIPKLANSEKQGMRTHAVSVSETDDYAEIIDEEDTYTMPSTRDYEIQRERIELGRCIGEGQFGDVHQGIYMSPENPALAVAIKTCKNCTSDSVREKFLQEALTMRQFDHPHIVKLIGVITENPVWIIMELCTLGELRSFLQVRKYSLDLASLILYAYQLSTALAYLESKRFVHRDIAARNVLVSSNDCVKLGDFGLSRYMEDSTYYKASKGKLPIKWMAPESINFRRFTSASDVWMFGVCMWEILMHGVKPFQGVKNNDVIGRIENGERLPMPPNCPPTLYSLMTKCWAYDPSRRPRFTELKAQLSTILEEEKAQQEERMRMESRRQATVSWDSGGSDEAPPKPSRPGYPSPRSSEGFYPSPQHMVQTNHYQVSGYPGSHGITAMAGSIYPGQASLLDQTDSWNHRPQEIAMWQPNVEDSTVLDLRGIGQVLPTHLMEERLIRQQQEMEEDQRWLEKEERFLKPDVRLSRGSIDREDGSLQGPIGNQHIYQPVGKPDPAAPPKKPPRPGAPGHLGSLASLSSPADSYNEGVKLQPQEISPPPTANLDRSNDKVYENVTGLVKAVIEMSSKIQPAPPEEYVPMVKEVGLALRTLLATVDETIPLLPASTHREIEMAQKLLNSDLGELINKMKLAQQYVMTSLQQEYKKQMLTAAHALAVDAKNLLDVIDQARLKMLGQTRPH

[12] = system: Fibrinogen (Alexa647-labelled); test: fibrinogen binders on compound microarrays, profiling panel, artefact control for SMM control-protein annotation, biochemical, small-molecule microarray, 635/667 nm fluorescence (AID 1131); details: fibrinogen-A647 binding fluorescence, higher = more signal;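 note: z-score merges 667 nm fluorescence with per-spot signal-to-noise over triplicate slides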
[13] = target: Follistatin (Homo sapiens) (UniProt P19883); test: follistatin binders on small-molecule microarrays, primary screen, biochemical, small-molecule microarray, 635/667 nm fluorescence (AID 1132); details: FST binding, 635 nm fluorescence, higher = more signal
Sequence of Follistatin (Homo sapiens) (P19883 whole entry, looked up): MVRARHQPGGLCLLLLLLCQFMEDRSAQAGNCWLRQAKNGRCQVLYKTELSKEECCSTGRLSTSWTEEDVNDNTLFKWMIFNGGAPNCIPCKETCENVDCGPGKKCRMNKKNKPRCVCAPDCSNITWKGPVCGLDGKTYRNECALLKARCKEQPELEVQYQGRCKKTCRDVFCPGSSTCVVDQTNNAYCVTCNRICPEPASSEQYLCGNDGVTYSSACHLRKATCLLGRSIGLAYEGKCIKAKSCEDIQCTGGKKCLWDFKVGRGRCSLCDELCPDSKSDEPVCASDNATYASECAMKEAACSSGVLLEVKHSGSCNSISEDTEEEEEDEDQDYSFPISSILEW

[14] = target: Fibroblast growth factor 2 (Homo sapiens) (UniProt P09038); test: FGF2 binders on small-molecule microarrays, primary screen, biochemical, small-molecule microarray, 635/667 nm fluorescence (AID 1133); details: small-molecule microarray binding, FGF2, fluorescence 635/667; higher = more signal
Sequence of Fibroblast growth factor 2 (Homo sapiens) (P09038 whole entry, looked up): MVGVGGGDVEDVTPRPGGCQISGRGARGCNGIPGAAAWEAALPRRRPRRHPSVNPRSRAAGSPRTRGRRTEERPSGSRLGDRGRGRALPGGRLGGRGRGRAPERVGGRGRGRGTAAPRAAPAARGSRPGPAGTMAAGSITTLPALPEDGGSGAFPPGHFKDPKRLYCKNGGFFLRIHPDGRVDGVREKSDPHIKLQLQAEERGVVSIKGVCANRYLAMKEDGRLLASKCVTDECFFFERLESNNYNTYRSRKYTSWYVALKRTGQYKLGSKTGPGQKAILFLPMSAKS

[15] = mitochondrial membrane potential change in A549 cells, profiling panel, cell-based, JC-1 fluorescence, basal, 24 h, 100 nL (AID 1138); details: higher = more signal;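 note: A549 lung adenocarcinoma cells under basal conditions with no added stimulus; test concentration not given here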
Lefty1 = Lefty1 binders on small-molecule microarrays, primary screen, biochemical, small-molecule microarray, 635/667 nm fluorescence (AID 1139); details: small-molecule microarray binding, fluorescence 635/667; higher = more signal
[16] = system: wheat germ agglutinin (Triticum aestivum), Alexa647-labelled; test: wheat germ agglutinin binders on compound microarrays, profiling panel, artefact control for SMM control-protein annotation, biochemical, small-molecule microarray, 635/667 nm fluorescence (AID 1140); details: WGA-A647 binding, 635 nm fluorescence, higher = more signal;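 note: score merges 667 nm feature emission with signal to noise over triplicate slides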
[17] = target: Luciferin 4-monooxygenase (Photinus pyralis) (UniProt P08659); test: firefly luciferase enzyme inhibitors, primary screen, biochemical, luminescence, purified enzyme, 2006 set (AID 1141); details: SteadyGlo luminescence, 30 min, higher = more signal, called active from +8 up or from −8 down;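 note: cell-free assay with purified firefly luciferase at 100 ng per well in PBS; test concentration not given here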
Sequence of Luciferin 4-monooxygenase (Photinus pyralis) (P08659 whole entry, looked up): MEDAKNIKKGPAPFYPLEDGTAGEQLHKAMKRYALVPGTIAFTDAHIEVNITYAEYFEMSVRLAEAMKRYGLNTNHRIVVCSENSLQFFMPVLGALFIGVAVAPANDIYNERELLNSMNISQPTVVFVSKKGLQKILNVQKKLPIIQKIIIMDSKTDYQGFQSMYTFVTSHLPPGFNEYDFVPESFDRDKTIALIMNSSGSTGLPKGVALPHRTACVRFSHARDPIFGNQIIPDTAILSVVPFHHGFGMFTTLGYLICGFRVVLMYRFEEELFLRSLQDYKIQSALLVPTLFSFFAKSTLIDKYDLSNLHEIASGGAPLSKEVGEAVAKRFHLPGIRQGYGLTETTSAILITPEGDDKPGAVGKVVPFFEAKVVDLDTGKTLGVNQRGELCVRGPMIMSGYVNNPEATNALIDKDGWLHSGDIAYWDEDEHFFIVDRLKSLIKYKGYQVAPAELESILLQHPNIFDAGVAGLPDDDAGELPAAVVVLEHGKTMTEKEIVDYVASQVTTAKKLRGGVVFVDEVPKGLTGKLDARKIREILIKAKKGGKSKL

Row | Structure (SMILES) | composite z-score (Albumin (Bos taurus)) | composite Z-score [1] | composite z-score [2] | composite z-score [3] | composite z-score [4] | composite z-score [5] | composite z-score [6] | composite z-score (Sam68 (KHDRBS1)) | composite z-score [7] | composite z-score [8] | composite z-score [9] | composite z-score [10] | composite z-score [11] | composite z-score [12] | composite z-score [13] | composite z-score [14] | z-score [15] | composite z-score (Lefty1) | composite z-score [16] | z-score [17]
1 | COC(=O)[C@@]1(Cc2ccccc2)[C@H]2c3cc(C(=O)N(C)C)n(Cc4ccsc4Br)c3C[C@H]2CN1C(=O)c1ccccc1 | 0.928 | -0.502 (inactive) | 0.501 | -0.0597 | 0.586 | 2.66 | -0.0415 | 1.21 | -1.03 | 0.883 | 1.18 | 1.24 | 0.483 | 0.834 | 0.797 | -0.535 | 1.04 | -0.143 | 0.948 | 0.78 (inactive)
2 | CN(C)CCCCCCNC(=O)[C@H]1C[C@H]2C(=O)N3CCC[C@H]3C(=O)N2[C@H]1c1ccc(O)cc1 | -0.584 | 0.233 (inactive) | 0.377 | -0.0438 | 0.561 | 2.04 | 0.81 | 1.34 | 1.43 | 1.22 | 2.74 | 1.24 | 1.03 | 0.678 | 1.34 | 1.48 | -0.727 | 1.39 | 0.622 | -0.171 (inactive)
3 | C=CCNC(=O)[C@@H]1[C@H]2C(=O)O[C@H](c3ccccc3)[C@H](c3ccccc3)N2[C@H](c2ccc(O)cc2)[C@@]12C(=O)Nc1ccc(C#CCNC(N)=O)cc12 | 0.118 | 0.0219 (inactive) | -0.169 | -0.166 | 0.352 | 0.636 | 0.73 | 0.512 | -0.671 | 0.0889 | -0.22 | -0.222 | 0.186 | -0.609 | 0.842 | -0.598 | -1.27 | 0.538 | 0.414 | -0.895 (inactive)
4 | NC(=O)NCC#Cc1ccc2c(c1)[C@]1(C(=O)N2)[C@H](c2ccccc2OCCO)N2[C@H](c3ccccc3)[C@H](c3ccccc3)OC(=O)[C@H]2[C@@H]1C(=O)Nc1nc2ccccc2s1 | 0.403 | 0.105 (inactive) | 0.288 | -0.123 | 0.237 | 1.63 | 0.0159 | 1.07 | -0.287 | 0.748 | 0.111 | 0.844 | 0.346 | 0.613 | 0.759 | 0.244 | -2.13 | 0.373 | 0.89 | 0.302 (inactive)
5 | COC(=O)C(CC#Cc1ccc2c(c1)[C@]1(C(=O)N2)[C@H](C(=O)Nc2nc3ccccc3s2)[C@H]2C(=O)O[C@H](c3ccccc3)[C@H](c3ccccc3)N2[C@@H]1c1ccc(O)cc1)C(=O)OC | 0.646 | 0.298 (inactive) | -0.0431 | -0.0846 | 0.378 | 1.96 | 0.301 | 1.3 | 0.673 | 1.04 | 0.274 | 1.24 | 0.936 | 0.947 | 1.2 | 0.973 | -2.25 | 0.963 | 1.01 | 0.416 (inactive)
6 | C=CC[C@@]12N=C(c3ccc(OCCCO)cc3)O[C@@H]1c1ccccc1N(C)C2=O | -0.16 | -0.419 (inactive) | 0.0637 | -0.0374 | 0.655 | 2.67 | 0.319 | 1.22 | 0.718 | 0.838 | 2.16 | 1.23 | 0.338 | 0.363 | 1.52 | 1.62 | 1.26 | 0.283 | 0.65 | -4.19 (inactive)
7 | CC(C)NC(=O)[C@@H]1c2ccccc2C(=O)N(C2Cc3ccccc3C2)[C@H]1c1ccc(CO)cc1 | 0.416 | 0.392 (inactive) | -0.145 | -0.117 | 0.492 | 1.62 | 0.781 | 0.983 | -0.321 | 0.771 | 1.51 | 1.04 | 0.0815 | 0.445 | 0.351 | 0.162 | 2.54 | -0.0727 | 0.664 | 0.668 (inactive)
8 | C#C[C@H](O[Si](C#Cc1ccc(Oc2ccccc2)cc1)(C(C)C)C(C)C)c1ccccc1 | 0.687 | 0.29 (inactive) | 0.0122 | -0.0057 | 0.695 | 0.45 | 0.484 | 0.99 | 0.662 | 0.971 | -0.179 | 0.679 | -0.6 | 0.385 | 0.101 | 0.137 | -1.83 | 0.104 | 0.0936 | 0.0848 (inactive)
9 | Cc1ccc(N2C(=O)c3ccccc3[C@@H](C(=O)NC3CC3)[C@@H]2c2ccc(CO)cc2)nc1 | -0.301 | -0.648 (inactive) | -0.481 | -0.165 | 0.677 | -0.663 | 0.653 | -2.27 | -1.97 | -0.616 | 0.442 | -0.372 | -1.29 | -3.9 | -0.71 | 0.392 | -0.487 | -1.79 | -0.0414 | 0.309 (inactive)
